Measured values from PubChem BioAssay.
“And” between values parts separate entries of the source, which are not always exact repeats. Identical values can stand only once. The source made the active and inactive calls. Rule as the data show it, unless noted: active = inhibition above about 80%; inactive = the rest.

Key:
[1] = hESC survival regulators, cell-based (AID 493140; call rule not given here;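 also: cells exposed to compounds for four days before counting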); conditions: human embryonic stem cell survival screen; stronger effect = higher value
[2] = liver-stage malaria parasite growth inhibition, primary screen, cell-based, HepG2, luciferase luminescence, HepG2 viability (AID 624349; in the data active = parasite load remaining mostly below about 12%, no sharp cut-off; inactive = mostly above about 10%;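 also: 100% = mean of DMSO negative control wells on the same plate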); conditions: P. berghei liver stage in HepG2, luciferase luminescence, concentration not given here; parasite load remaining: stronger effect = lower value; viability: measured here: HepG2 viability without parasites
[3] = sensitizers of A549 cells to miR-34 induction, primary screen, imaging, A549 dox-inducible miR-34, nuclei and caspase counts (AID 1347080;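 active = compounds whose cell count with miR-34 switched on is under 0.7 times the count with it off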); conditions: A549 miR-34 inducible, Hoechst nuclei count, 48 h
[4] = survival rescue of mitochondrial mutant cells in low glucose, primary screen, MELAS cybrids, Rieske KO mouse fibroblasts, CellTiter-Glo (AID 1508586;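 active = mean z-score across replicates of 1.96 or higher in either the MELAS or the Rieske mutant cell line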;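 also: z relative to plate mean and SD of compound and empty wells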)
[5] = LFS_MB_P medulloblastoma growth inhibition, cell-based, chromothripsis tumors, cisplatin or BGB combos (AID 1671449); conditions: LFS_MB_P medulloblastoma cells;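 also: cells exposed for 96 hours; 0% = vehicle DMSO and 100% = killing by high DMSO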
[6] = HDN33 neuroblastoma growth inhibition, cell-based, chromothripsis tumors, cisplatin or BGB combos (AID 1671450); conditions: HDN33 neuroblastoma cells, stronger effect = higher value;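 also: cells exposed to compound for four days; 0% = vehicle DMSO and 100% = cell killing by high DMSO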
[7] = ICB984 medulloblastoma cell growth inhibition, synergistic combos for chromothripsis tumors, cisplatin or BGB combos (AID 1671451; call rule not given here;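 also: cells exposed for 96 hours before readout; 0% = vehicle DMSO and 100% = killing by high DMSO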); conditions: ICB984 medulloblastoma cells, drug combinations, stronger effect = higher value
[8] = LFS_MB_1R medulloblastoma cell growth inhibition, synergistic combos for chromothripsis tumors, cisplatin or BGB combos (AID 1671452); conditions: LFS_MB_1R medulloblastoma cells, stronger effect = higher value;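 also: cells exposed for 96 hours before readout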
[9] = HTB85 osteosarcoma cell growth inhibition, synergistic combos for chromothripsis tumors, BGB or cisplatin IC20 combos (AID 1671453); conditions: HTB85 osteosarcoma cells, drug combinations, stronger effect = higher value;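 also: cells exposed for 96 hours before readout; 0% = vehicle DMSO and 100% = high DMSO killing control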
[10] = CRL2098 osteosarcoma cell growth inhibition, synergistic combos for chromothripsis tumors, BGB or cisplatin IC20 combos (AID 1671454); conditions: CRL2098 osteosarcoma cells, drug combinations, stronger effect = higher value;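 also: cells exposed for 96 h before readout; 0% = vehicle DMSO and 100% = killing by high DMSO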
[11] = HD-MB03 medulloblastoma cell growth inhibition, synergistic combos for chromothripsis tumors, BGB or cisplatin IC20 combos (AID 1671455; in the data active = inhibition above about 83%;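 also: 0% = vehicle DMSO and 100% = high DMSO as cytotoxic control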); conditions: HD-MB03 medulloblastoma cells, stronger effect = higher value
[12] = UWB1.289 ovarian carcinoma cell growth inhibition, synergistic combos for chromothripsis tumors, BGB or cisplatin combos (AID 1671456); conditions: UWB1.289 ovarian carcinoma cells, stronger effect = higher value;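 also: cells exposed to compound for four days; 0% = vehicle DMSO and 100% = killing by high DMSO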
[13] = LFS_MB_2R medulloblastoma cell growth inhibition, synergistic combos for chromothripsis tumors, cisplatin combos (AID 1671457); conditions: LFS_MB_2R medulloblastoma cells, stronger effect = higher value;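 also: cells exposed to compound for four days before readout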
[14] = MDA-MB-436 breast carcinoma cell growth inhibition, synergistic combos for chromothripsis tumors, BGB or cisplatin combos (AID 1671458; call rule not given here;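 also: cells exposed for 96 hours; 0% = vehicle DMSO and 100% = killing by high DMSO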); conditions: MDA-MB-436 breast carcinoma growth inhibition, drug combinations, stronger effect = higher value
[15] = UWB1.289_BRCA1 ovarian cancer growth, cell-based, BGB or cisplatin combinations (AID 1671459); conditions: UWB1.289 BRCA1 ovarian carcinoma, drug combinations, stronger effect = higher value
[16] = human astrocyte viability loss, single and combined drugs, cytotoxicity control for chromothriptic childhood tumor combination screen, cell-based, BGB or cisplatin IC20 combos (AID 1671460); conditions: Human astrocytes, drug combinations, stronger effect = higher value;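 also: cells exposed to compounds for 96 hours before viability readout; 0% = vehicle and 100% = killing control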
[17] = growth inhibition of BT084 medulloblastoma cells, cell-based, ICGC_MB145, cisplatin and BGB IC40 combos (AID 1671461); conditions: drug combinations, at 0.5 µM, stronger effect = higher value;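 also: cells exposed to drugs for 96 hours; 0% = vehicle DMSO and 100% = high DMSO full killing control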
[18] = stronger effect = lower value, cell number ratio, induced over uninduced
[19] = measured here: relative caspase fold change +Dox/-Dox
[20] = measured here: total cells with miR-34 induction, stronger effect = lower value
[21] = measured here: total cells without miR-34 induction
[22] = MELAS cybrid survival, CellTiter-Glo 48 h, stronger effect = higher value
[23] = Rieske KO mouse fibroblast survival, CellTiter-Glo 72 h
[24] = measured here: combination with BGB IC40, at 0.05 µM
[25] = measured here: combination with cisplatin, at 0.5 µM
[26] = measured here: combination with cisplatin, at 5 µM

CNCC(O)c1ccc(OC(=O)C(C)(C)C)c(OC(=O)C(C)(C)C)c1 (stereo not drawn)
survival [1]: 4.83 (inactive)
parasite load remaining [2]: 97.5% (inactive) and 55.6% (inactive)
viability [2]: 100% and 75.1%
fold change [3, 18]: 0.893 (inactive)
fold change [3, 19]: 0.873
cell count [3, 20]: 8640
cell count [3, 21]: 9680
z-score [4, 22]: -1.22 (inactive)
z-score [4, 23]: -0.55

CNc1ncnc2c1ncn2[C@@H]1O[C@H](CO)[C@@H](O)[C@H]1O
survival [1]: 5.42 (inactive)
parasite load remaining [2]: 23.9% (inactive) and 70.7% (inactive)
viability [2]: 132% and 78.2%
fold change [3, 18]: 0.829 (inactive)
fold change [3, 19]: 1.48
cell count [3, 20]: 7800
cell count [3, 21]: 9420
z-score [4, 22]: 0.118 (inactive)
z-score [4, 23]: -0.237

O=c1[nH]c(=O)n(C2CC(O)C(CO)O2)cc1I (stereo not drawn)
fold change [3, 18]: 0.851 (inactive)
fold change [3, 19]: 0.749
cell count [3, 20]: 6980
cell count [3, 21]: 8200
z-score [4, 22]: -0.224 (inactive)
z-score [4, 23]: -0.483
inhibition ([5]; at 0.5 µM, stronger effect = higher value): 4.71% (inactive)
inhibition ([5]; measured here: combination with BGB IC20, at 0.005 µM): 8.42%
inhibition ([5]; measured here: combination with BGB IC40, at 0.005 µM): -21.4%
inhibition [5, 24]: 12.9%
inhibition ([5]; measured here: combination with cisplatin, at 0.5 µM, stronger effect = higher value): -5.31%
inhibition ([5]; measured here: combination with cisplatin, at 5 µM, stronger effect = higher value): 2.43%
inhibition ([6]; BGB combo, at 5 µM): 9.54%
inhibition ([6]; at 0.5 µM): -18.4% (inactive)
inhibition ([6]; cisplatin combo, at 5 µM): 3.9%
inhibition ([6]; measured here: with BGB IC20 combination, at 0.5 µM): -28.5%
inhibition ([6]; measured here: with cisplatin IC20 combination, at 0.5 µM): -14%
inhibition ([6]; single agent, at 5 µM): 24%
inhibition ([7]; BGB IC20 combo, at 0.005 µM): -15.6%
inhibition ([7]; BGB IC40 combo, at 0.005 µM): -20.9%
inhibition ([7]; BGB IC40 combo, at 0.05 µM): -13.7%
inhibition ([7]; at 0.5 µM): -8.85% (inactive)
inhibition ([7]; cisplatin combo, at 0.05 µM): -13.7%
inhibition ([7]; cisplatin combo, at 0.5 µM): -12.8%
inhibition ([7]; cisplatin combo, at 5 µM): -9.03%
inhibition ([7]; measured here: 5 uM single agent, at 5 µM): 4.46%
inhibition ([8]; at 0.5 µM): -47.8% (inactive)
inhibition [8, 24]: -9.63%
inhibition [8, 25]: -105%
inhibition [8, 26]: -24%
inhibition ([9]; at 0.5 µM): -28.2% (inactive)
inhibition ([9]; measured here: with BGB IC20, at 0.5 µM): -26.8%
inhibition ([9]; measured here: with BGB IC20, at 5 µM): -4.26%
inhibition ([9]; measured here: with cisplatin IC20, at 0.5 µM): -39.9%
inhibition ([9]; measured here: with cisplatin IC20, at 5 µM): -31.8%
inhibition ([9]; single agent, at 5 µM): -17.4%
inhibition ([10]; at 0.5 µM): -42.2% (inactive)
inhibition ([10]; measured here: combination with BGB at IC20, at 0.5 µM): -45.9%
inhibition ([10]; measured here: combination with cisplatin at IC20, at 0.5 µM): -41.5%
inhibition ([11]; at 0.5 µM): -7.04% (inactive)
inhibition ([11]; measured here: combo with BGB at IC20, at 0.5 µM): -3.12%
inhibition ([11]; measured here: combo with cisplatin at IC20, at 0.5 µM): -7.71%
inhibition ([12]; at 0.5 µM): -5.21% (inactive)
inhibition ([12]; measured here: inhibition with BGB combination, at 0.05 µM): -13.3%
inhibition ([12]; measured here: inhibition with cisplatin combination, at 0.05 µM): -14.8%
inhibition ([13]; at 0.5 µM): -2.58% (inactive)
inhibition [13, 25]: 4.62%
inhibition [13, 26]: -3.61%
inhibition ([14]; at 0.5 µM): -9.35% (inactive)
inhibition ([14]; measured here: BGB combination, at 0.5 µM): -10.8%
inhibition ([14]; measured here: BGB combination, at 5 µM): -16.9%
inhibition ([14]; measured here: cisplatin combination, at 0.5 µM): -22.4%
inhibition ([14]; measured here: cisplatin combination, at 5 µM): -10.7%
inhibition ([15]; BGB combination, concentration series, at 5 µM): 0.385%
inhibition ([15]; at 0.5 µM): -5.4% (inactive)
inhibition ([15]; cisplatin combination, concentration series, at 5 µM): -6.29%
inhibition ([16]; at 0.5 µM): -11.4% (inactive)
inhibition ([16]; measured here: combo with BGB IC20, at 0.5 µM): -7.44%
inhibition ([16]; measured here: combo with cisplatin IC20, at 0.5 µM): -19.9%
inhibition [17]: -4.3% (inactive)
